# Only some compounds are listed: those with a hit (about 2.2% of all), similar ones and a draw of the others.
# Pyk2 oligo antag: Pyk2 (human) oligomerization antagonism. Q293 cells, Pyk2 FERM NanoBiT luminescence; active compounds read low. z-score (the deposit names both 25 µM and 10 µM). 99,000 compounds, 0.83% hits;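 active means Z-score of -3 or lower, scaled per plate to the spread of control and sample wells; inactive means z-score above -3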;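 further: negative z-score means lost luminescence so less FERM oligomerization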
# IL1B NFkB inh: blocks IL-1B driven NFkB nuclear translocation in HUVEC cells; inhibition, % at 2 µM; 94,000 compounds, 0.43% hits; HUVEC IL-1B NFkB p65 nuclear translocation imaging;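 active means inhibition above about 30% together with a positive call from visual inspection of the well image, limit read from the data; inconclusive means inhibition above a set limit but visual check negative; inactive means inhibition not above a set limit, visual check negative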;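 further: nuclear over cytoplasmic p65 intensity ratio measured by imaging; 0% = IL-1B stimulated DMSO wells and 100% = unstimulated DMSO wells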
# PLK1 inh: PLK1 (human) kinase inhibition. P53350. recombinant PLK1 kinase, TR-FRET peptide phosphorylation. inhibition, % at 10 µM. 97,000 compounds, 0.53% hits. AID 619;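 active means inhibition of 50% or more in the single-concentration screen; inactive means inhibition below 50%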;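 further: 0% = DMSO max control and 100% = H-89 dihydrochloride min control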
# Target sequence (P53350 whole entry, looked up): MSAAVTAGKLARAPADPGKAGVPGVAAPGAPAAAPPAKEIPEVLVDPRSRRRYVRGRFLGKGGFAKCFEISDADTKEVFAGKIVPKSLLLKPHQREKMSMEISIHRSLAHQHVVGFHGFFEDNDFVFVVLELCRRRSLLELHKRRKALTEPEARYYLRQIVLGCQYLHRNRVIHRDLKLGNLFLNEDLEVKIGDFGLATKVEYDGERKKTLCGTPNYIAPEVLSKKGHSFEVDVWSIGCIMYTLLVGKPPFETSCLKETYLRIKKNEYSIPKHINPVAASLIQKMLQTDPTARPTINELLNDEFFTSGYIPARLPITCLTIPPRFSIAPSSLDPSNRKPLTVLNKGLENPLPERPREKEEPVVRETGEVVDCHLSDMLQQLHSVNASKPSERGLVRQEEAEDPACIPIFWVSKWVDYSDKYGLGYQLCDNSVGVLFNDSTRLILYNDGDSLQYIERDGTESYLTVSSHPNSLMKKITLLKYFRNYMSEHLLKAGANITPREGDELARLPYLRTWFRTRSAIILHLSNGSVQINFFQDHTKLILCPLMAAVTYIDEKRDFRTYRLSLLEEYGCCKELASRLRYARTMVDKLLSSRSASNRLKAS
# IL1B cytotox: toxic to HUVEC cells under IL-1B stimulation; HUVEC cell count loss, Hoechst imaging, IL-1B stimulated; cell count reduction, % at 2 µM; 94,000 compounds, 0.41% hits; AID 845;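 active means cell count reduction more than 3 SD above the screen-wide mean, cut at about 70% in these data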;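 further: normalized per plate to untreated control cells as the no-loss baseline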
# PLK1 PBD inh: inhibitors of human Plk1 polo box domain binding | inhibition, %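 (tested at about 20 µM)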 | Plk1 PBD phosphopeptide binding, fluorescence polarization | P53350 | 97,000 compounds, 0.13% hits | AID 693; in the data active means inhibition above about 34%, passing the limit was not always enough
# IL1B NFkB pot: enhances IL-1B driven NFkB nuclear translocation | HUVEC IL-1B NFkB p65 nuclear translocation imaging | activation, % at 2 µM | 94,000 compounds, 0.3% hits;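 active means activation above 40%, about the mean plus 3 SD, also judged a hit on visual image review; inconclusive means activation above 40% but not a hit on visual review; inactive means activation not above 40% and no visual hit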;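 further: percent activation is computed from the nuclear over cytoplasmic p65 intensity ratio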
# PLK1 inh conf: confirmation of human PLK1 kinase inhibitors. shares compounds with PLK1 inh. recombinant PLK1 kinase, TR-FRET peptide phosphorylation. inhibition, % at 10 µM. 210 compounds, 20% hits. AID 744;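 active means inhibition at or above 50% in each of two repeat confirmation tests; inconclusive means one repeat below 50% inhibition, the other above; inactive means both repeats at or below 50% inhibition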;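 further: 0% = DMSO max control and 100% = H-89 kinase-blocked min control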
# Plk1 interf: interferes with the Plk1 assay readout, not true inhibition; shares compounds with PLK1 inh; Plk1 TR-FRET assay interference, compound added post-reaction; inhibition (interference), % at 10 µM; 210 tested, under 10 active;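 active means both duplicate runs show 50% or greater inhibition; inconclusive means only one duplicate run shows over 50% inhibition; inactive means both runs show under 50% inhibition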;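 further: 0% = DMSO max control and 100% = H-89 min control inhibited reaction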
# PBD redox DR: generates H2O2 by redox cycling, flagging false Plk1 PBD hits | shares compounds with PLK1 PBD inh | redox cycling H2O2 generation, DTT, counter-screen | EC50, µM | 120 tested, under 10 active; call rule not given here
# Starred values were filed as active, the others as inactive; ? = inconclusive; · = no result shown.
SMILES,Pyk2 oligo antag,IL1B NFkB inh,PLK1 inh,IL1B cytotox,PLK1 PBD inh,IL1B NFkB pot,PLK1 inh conf,Plk1 interf,PBD redox DR
COc1cccc(-c2nc(CS(=O)CC(=O)NCc3ccc4c(c3)OCO4)c(C)o2)c1 (configuration not stated),·,·,75*,·,-48,·,-5,-57,·
Cn1nc(C(F)(F)F)c(C(=O)Nc2cccc(Cl)c2)c1Cl,0.58,·,-11,·,-17,·,·,·,·
O=c1[nH]c(SCc2nc3c(cnn3-c3ccccc3)c(=O)[nH]2)nc2ccccc12,-1.9,·,18,·,24,·,·,·,·
C=CCSc1nc(C)cc(/C=C\c2ccccc2)c1C#N,-0.07,-1,-3,-24,-26,1,·,·,·
N#Cc1c(-c2ccc3c(c2)OCO3)csc1N,2.2,-26,72*,-14,8,26,66*,-54,·
CC(C)N(Cc1cc2ccccc2[nH]c1=O)C(=O)c1cccnc1,-1.1,-39,-9,3,35*,39,·,·,>50
O=C(O)C1CCCCC1C(=O)Nc1ccc2c(c1)OCCO2 (configuration not stated),0.55,-25,-8,-25,52*,25,·,·,>50
COc1ccc(CCNC(=O)C2CCN(Cc3nc(-c4cccc(Cl)c4)oc3C)CC2)cc1OC,0.84,·,·,·,·,·,·,·,·
Cn1c(=O)c2c(ncn2CCCc2ccccc2)n(C)c1=O,-0.27,-2,-11,20,51*,1,·,·,>50
CCC(C)(C)n1nnnc1C(c1ccccn1)N1CCN(c2cccc(OC)c2)CC1 (configuration not stated),0.02,7,-11,26,3,-7,·,·,·
COc1cccc(Nc2ncnc3nc[nH]c23)c1,·,20,84*,1,16,-20,70*,-45,·
Cc1oc2ncnc(N)c2c1C,0.09,2,76*,-12,-43,-2,68*,-52,·
O=C(CSCc1ccc(F)cc1)N1CCOCC1,0.4,-10,115*,11,28,10,-7,-52,·
[O-][N+]12CCN(CC1)c1ccccc12,0.29,-8,77*,1,-12,8,-5,-60,·
NS(=O)(=O)c1ccc(Nc2nc(-c3ccc(O)cc3O)cs2)cc1,-0.43,-32,72*,-107,17,32,?,-45,·
Cc1ccc(CNC(=O)c2cc3c(=O)n(C)c4ccccc4c3n2C)cc1,·,-13,-71,0,62*,13,·,·,>50
COc1cccc(COc2ccccc2C2Nc3ccc(Br)cc3C(=O)N2NC(=O)c2ccncc2)c1 (configuration not stated),-0.69,-16,-8,-106,-16,16,·,·,·
COCCNC(=O)CS(=O)Cc1nc(-c2ccc(OC)cc2)oc1C (configuration not stated),·,·,71*,·,-6,·,-3,-53,·
Cc1ccc2c(n1)CC(C)(C)C/C2=N\O,0.42,-10,-13,-33,10,10,·,·,·
CC(Oc1ccccc1)C(=O)NCc1cccnc1 (configuration not stated),0.5,-7,-1,-10,-8,7,·,·,·
ONC(=Nc1ccc(Cl)cc1)c1ccccc1,-0.73,·,-17,·,17,·,·,·,·
COc1ccc2c(c1OC)C(=O)OC2CC(=O)O (configuration not stated),0.77,-7,-10,18,40*,7,·,·,>50
CC(Oc1ccc(Cl)cc1Cl)C(=O)NCCCN1CCOCC1 (configuration not stated),·,·,74*,·,14,·,-13,-48,·
OCC(CO)(CO)N=Cc1cc(Br)ccc1O,0.34,0,-7,-8,47*,0,·,·,>50
CC(C)c1noc2ncc(C(=O)c3cc(Cl)cc(Cl)c3O)cc12,-1.5,9,2,-5,6,-9,·,·,·
SMILES,Pyk2 oligo antag,IL1B NFkB inh,PLK1 inh,IL1B cytotox,PLK1 PBD inh,IL1B NFkB pot,PLK1 inh conf,Plk1 interf,PBD redox DR
CCOC(=O)c1ccc(NC(=S)NCCCN2CCCCC2)cc1,0.72,-6,113*,2,-17,6,-3,-49,·
CCCCn1c(-c2ccsc2)nc2c1c(=O)[nH]c(=O)n2CCC,-1.3,-3,-1,-12,11,3,·,·,·
CC(C)NS(=O)(=O)c1ccc(CCC(=O)NCc2cccnc2)cc1,0.92,·,·,·,·,·,·,·,·
CCn1cnc2sc(C(=O)N3CCN(c4ccc(OC)cc4)CC3)c(C)c2c1=O,-0.02,-2,-5,-6,45*,2,·,·,>50
O=c1[nH]cc(COCc2ccccc2)c(=O)[nH]1,0.41,1,-7,4,46*,-1,·,·,>50
CCCCNC(=O)COC(=O)c1ccc(NS(=O)(=O)c2ccc3c(c2)OCCO3)cc1,0.2,-3,-7,-4,1,3,·,·,·
O=C(NC(NC(=S)Nc1ccc(Cl)cc1Cl)C(Cl)(Cl)Cl)c1cccc([N+](=O)[O-])c1 (configuration not stated),0.76,12,-2,-33,56*,-12,·,·,>50
Cc1cccc(Cn2c(N3CCCCC3C)nc3c2c(=O)[nH]c(=O)n3C)c1 (configuration not stated),·,·,83*,·,-24,·,5,-50,·
O=C(NCCN1C(=O)C2C3C=CC(C3)C2C1=O)Nc1ccc(Br)cc1 (configuration not stated),·,·,72*,·,8,·,-5,-47,·
CCOC(=O)c1c(NC(=O)COC(=O)CNC(=O)c2ccco2)sc(C(C)=O)c1C,-1.1,·,·,·,·,·,·,·,·
CC1CN(C2CC(C)(C)NC(C)(C)C2)CCC1=O (configuration not stated),0.63,-10,0,-18,53*,9,·,·,>50
CCn1c(SCC(=O)N2CCCCC2C)nnc1-c1ccc(S(=O)(=O)N2CCN(C)CC2)cc1 (configuration not stated),-0.02,-3,-6,-2,-28,3,·,·,·
O=C(NC1CCCCC1)c1nc2c(nnn2Cc2ccccc2Cl)c(=O)[nH]1,-0.42,7,-9,36,14,-7,·,·,·
O=C(CCSc1nnc(-c2ccncc2)o1)Nc1ccccc1Cl,0.51,10,5,-52,-20,-9,·,·,·
CCOCCn1c(CN(Cc2ccccc2)Cc2ccccc2)nc2c1c(=O)n(C)c(=O)n2C,·,·,72*,·,20,·,-5,-54,·
O=S(=O)(NCc1ccco1)c1ccc(Cl)nc1,0.73,·,·,·,·,·,·,·,·
CC(C)OC(=O)C1C2C=CC3(CN(C(C)c4ccc(Br)cc4)C(=O)C13)O2 (configuration not stated),·,·,74*,·,-11,·,-12,-46,·
O=C1C(C2=C(O)c3ccccc3C2=O)=Nc2ccccc21,-0.19,2,23,-73,66*,-2,·,·,29*
CCCSc1nc(N2CCOCC2)c2c(c1C#N)CCCC2,-1.3,-7,-14,20,51*,7,·,·,>50
